{
  "source": "ChEMBL document CHEMBL3988442",
  "about": "“University of Dundee, Small-Polar-MMV Screening Library” (2021)",
  "note": "Among all 48,000 compounds or so, about 13,000 (27%) showed an effect of 50% or more. The list shows a part of the results.",
  "data": [
    {"test_system": "Wolbachia pipientis", "experiment": "Anti-Wolbachia Cell-Based Screen", "assay_type": "functional", "design": "scale not given: in the data most compounds retested in dose-response had high values", "conditions": "5 µM", "units": {"Percent Effect": "%"}, "values": [
      {"compound": "CCNC(=O)N1CCC(Cc2cccc(C(N)=O)c2)C1", "note": "(stereo unspecified)", "Percent Effect": 4.026},
      {"compound": "COc1ncccc1-c1nc(-c2ccccn2)nn1C1CCN(C)CC1", "Percent Effect": -6.109},
      {"compound": "CCn1ccnc1CN1CCCC(CO)(Cc2cccc(OC)c2)C1", "note": "(stereo unspecified)", "Percent Effect": 5.509},
      {"compound": "COc1ccccc1CC(=O)NCc1ccnc(NC2CC2)c1", "Percent Effect": -7.733},
      {"compound": "CCOC(=O)C(C)Nc1cccc(COCc2ccco2)c1", "note": "(stereo unspecified)", "Percent Effect": 114.3},
      {"compound": "COc1c(C2CCCN2C(=O)c2cc(C)on2)c(C)nn1C", "note": "(stereo unspecified)", "Percent Effect": 99.28},
      {"compound": "NS(=O)(=O)N1CCc2ccc(NC(=O)Cc3ccc(F)cc3)cc21", "Percent Effect": -5.162},
      {"compound": "CC(C)CCN1CCc2[nH]nc(C(=O)N3CC=CC3)c2C1.O=C(O)C(F)(F)F.O=C(O)C(F)(F)F", "Percent Effect": -3.7},
      {"compound": "Cc1cc(C(F)(F)F)cc(=O)n1Cc1nc(C(C)C)no1", "Percent Effect": 99.71},
      {"compound": "COc1ccc2c(c1)OC1(CCN(Cc3cccc(C)c3)CC1)CC2=O", "Percent Effect": 101.2},
      {"compound": "Cc1nc(CN2CCCC(Cn3cncn3)C2)no1", "note": "(stereo unspecified)", "Percent Effect": 79.74},
      {"compound": "CCOCCn1c(=O)n(Cc2ccc(F)cc2)c2ncc(C(=O)O)cc21", "Percent Effect": 0.5283},
      {"compound": "c1cncc(-c2noc(CNC3CCCN(c4cccnn4)C3)n2)c1", "note": "(stereo unspecified)", "Percent Effect": -17.88},
      {"compound": "CCc1nc2c(N3CCCC(c4nccn4CCOC)C3)ncnc2o1", "note": "(stereo unspecified)", "Percent Effect": -3.273},
      {"compound": "Cc1nc2n(n1)CC(NCc1nc3ccccc3o1)CC2", "note": "(stereo unspecified)", "Percent Effect": 12.54},
      {"compound": "O=C1NCC2(CCCN(C(=O)c3ccc4c(c3)CCCO4)CC2)O1", "note": "(stereo unspecified)", "Percent Effect": 15.15},
      {"compound": "Cc1cccc(CN2CCC3(CCCN(C(=O)N4CCCC4)C3)C2=O)n1.O=C(O)C(F)(F)F", "note": "(stereo unspecified)", "Percent Effect": -13.65},
      {"compound": "CCN1CCOC(CNCc2ccccn2)C1", "note": "(stereo unspecified)", "Percent Effect": 1.335},
      {"compound": "Cc1nn(C)c(C)c1-c1nccnc1CC1CCNCC1", "Percent Effect": 110.6},
      {"compound": "Cc1ccc2c(n1)N(C)CCN(C(=O)NC1CC1)C2.O=C(O)C(F)(F)F", "Percent Effect": 4.586},
      {"compound": "Cc1noc(C)c1C(=O)NCCN1CCN(c2ccccc2)CC1", "Percent Effect": 7.051},
      {"compound": "O=C(NCc1cccc2cccnc12)N1CCC(n2cncn2)CC1", "Percent Effect": -5.707},
      {"compound": "O=C(NCc1ccccc1F)N1CCCCC1C1OCCO1", "note": "(stereo unspecified)", "Percent Effect": 112.3},
      {"compound": "Cc1csc2c(=O)n(CCN3CCC(c4ccccc4)CC3)cnc12", "Percent Effect": 21.54},
      {"compound": "CC(O)c1cn(C2CCN(C(=O)C3(C)CCN(C)CC3)CC2)nn1", "note": "(stereo unspecified)", "Percent Effect": 3.786},
      {"compound": "CCc1n[nH]c(C2CN(CCCOc3cccc(C)c3)CCO2)n1", "note": "(stereo unspecified)", "Percent Effect": 13.14}
    ]}
  ]
}
